# Measles CPE: compounds protecting cells from measles virus cytopathic effect, primary screen, measles RdRp inhibitor project, single point, MLSMR library, absorbance | AID 841, 2007 | actives 1.5% (n = 140,000) | Measles virus-infected cells, CPE protection | protection (pct of control), % at 4 µM; in the data active means protection mostly above about 24%, no sharp cut-off; inactive means mostly below about 26%
# CYP2C19 activ: human CYP2C19 activators, primary screen, biochemical, luminescence; Cytochrome P450 2C19 (Homo sapiens), P33261; recombinant CYP2C19, luciferin-H EGE luminescence; active compounds read high; 0 = fully inhibited enzyme, 1 = untreated enzyme; activation factor at 5 µM; 96,000 tested, under 10 active;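 active means activation factor of at least 2 at 5 µM in the primary screen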;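 further: 0 = wells with 2.5 mM tranylcypromine and 1 = vehicle-only wells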
# Target sequence (P33261 whole entry, looked up): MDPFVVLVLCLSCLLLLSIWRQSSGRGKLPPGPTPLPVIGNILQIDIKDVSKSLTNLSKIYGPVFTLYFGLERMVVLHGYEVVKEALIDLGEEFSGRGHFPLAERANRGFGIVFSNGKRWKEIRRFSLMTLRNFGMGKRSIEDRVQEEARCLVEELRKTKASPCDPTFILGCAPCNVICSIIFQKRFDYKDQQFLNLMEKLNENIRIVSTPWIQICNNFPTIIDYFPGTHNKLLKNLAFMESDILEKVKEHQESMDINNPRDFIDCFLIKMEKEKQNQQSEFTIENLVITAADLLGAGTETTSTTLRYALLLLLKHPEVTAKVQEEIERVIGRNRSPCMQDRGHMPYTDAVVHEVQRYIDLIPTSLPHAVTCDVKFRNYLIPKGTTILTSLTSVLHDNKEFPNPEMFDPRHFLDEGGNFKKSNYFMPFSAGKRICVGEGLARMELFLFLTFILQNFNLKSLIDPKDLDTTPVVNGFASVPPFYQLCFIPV
# CYP2C9 act: human CYP2C9 activators, primary screen, biochemical, luminescence | recombinant CYP2C9, luciferin-H conversion; active compounds read high; factor 1 = untreated enzyme, 0 = blocked | activation factor at 5 µM | actives 1.4% (n = 96,000);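 active means activation factor of 2 or more for CYP2C9 at a 5 µM dose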;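 further: 0 = sulfaphenazole-blocked wells and 1 = vehicle-only wells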
# CYP2C19 inhib: blockers of cytochrome P450 2C19 activity – biochemical, luminescence, ADME assay, primary screen. AID 778, 2007. inhibition, % at 5 µM. actives 21% (n = 96,000). P33261. CYP2C19 Supersomes, luciferin-H EGE luminescence, 30 min;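 active means CYP2C19 inhibition above a set limit at 5 µM in the primary screen, cut at about 50% in these data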;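 further: plate controls were negative control wells for no effect and 2.5 mM tranylcypromine positive control for full effect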
# CYP2C9 inh: blockers of cytochrome P450 2C9 activity – biochemical, luminescence, ADME assay, primary screen | P11712 | CYP2C9 Supersomes, luciferin-H conversion | inhibition, % at 5 µM | actives 20% (n = 96,000) | AID 777, 2007;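 active means blocking of liver enzyme CYP2C9 beyond about 50% at 5 µM, limit read from the data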
# Active calls of the source: *; . = no result shown; ! = a repeat was not active. Shown are actives, neighbours in structure and some others; about 22% of the full set was active somewhere.
SMILES,Measles CPE,CYP2C19 activ,CYP2C9 act,CYP2C19 inhib,CYP2C9 inh
O=C(COc1ccc(Cl)cc1Cl)NCCCN1CCOCC1,5,0.8,0.8,19,22
CCCSc1oc(-c2ccco2)nc1S(=O)(=O)c1ccccc1,8,0.1,1.2,90*,-24
CN(C)c1nc(-c2ccc([N+](=O)[O-])cc2)cs1,8,0.7,1,31,4
Cc1ccc(C)c(Cn2nnc3c(=O)[nH]c(C4CCCN(C(=O)C5CCCCC5)C4)nc32)c1 (stereo not drawn),7,0.3,0.1,73*,89*
COc1cccc(N2C(=O)C(c3ccccc3)=C(c3nc4ccccc4s3)C2NC(C)=O)c1 (stereo not drawn),21,0.4,0.5,56*,51*
O=C(Nc1ccc(Cl)c(Cl)c1)N1CC=CCC1,3,0.7,0.8,32,22
COc1ccc(NCC(O)Cn2cnc3c2c(=O)n(C)c(=O)n3C)cc1 (stereo not drawn),5,.,.,.,.
CCC(C)c1ccccc1OCCn1ccnc1 (stereo not drawn),2,.,.,.,.
c1ccc(C(c2nnnn2Cc2cccs2)N2CCN(C3CCCC3)CC2)cc1 (stereo not drawn),44,0.8,0.9,24,6
Cc1ccccc1NC(=O)Cn1c(=O)n(C)c2ccccc21,10,0.8,1.1,23,-11
O=C(c1noc2c1CCCC2)N1CCN(c2ccc(F)cc2)CC1,5,1,1,2,1
c1ccc2[nH]c(-c3ccnc4ccccc34)nc2c1,24,0.7,0.5,29,54*!
COC(=O)C(CC(C)C)NC(=O)C(N)Cc1ccccc1 (stereo not drawn),2,1.1,1.1,-5,-8
CCCc1nnc(SCC(=O)O)n1/N=C/c1ccc2c(c1)OCO2,3,1,1,-1,2
COc1cc2c(cc1OC)CN(CC(=O)NC(=O)NCc1ccco1)CC2,5,1,1,-1,-1
CC(C)C(=O)N1CCN(c2nc(-c3ccccc3)c3c(c2C#N)CCCC3)CC1,4,0,0.1,98*,94*
Cc1ccc(C(NC(=O)N2CCOCC2)=C(Cl)Cl)cc1F,4,0.6,0.6,44,43
CN(C)c1nc(N)nc(CSc2nc3cc(Cl)ccc3o2)n1,11,1,1.6,-2,-56
COc1ccc(-c2nn(C)c3sc(C(=O)N4CCOCC4)cc23)cc1OC,33,0.8,0.9,18,8
O=C(CCN1CCN(c2ccccc2)CC1)Nc1ccccc1F,23,0.2,0.2,75*,75*
Cc1ccccc1Cn1ccc(NC(=O)c2cc3nc(-c4ccco4)cc(C(F)(F)F)n3n2)n1,3,0.5,0.4,50*,58*
CC1=C(C(=O)N2CCCCC2)C2(CCC(C)CC2)OC1=O (stereo not drawn),17,0.5,1,51*,-1
CC(=O)Nc1ccc(-c2nnc(SCc3ccc(C)cc3)n2C)cc1,4,0.9,1,14,3
COc1ccc(CCNC(=O)c2cc(C(C)C)on2)cc1OC,20,0.6,0.9,35,6
Cc1ccccc1NC(=O)C1CCCN(S(=O)(=O)c2cccc3cccnc23)C1 (stereo not drawn),10,0.9,1.5,11,-45
SMILES,Measles CPE,CYP2C19 activ,CYP2C9 act,CYP2C19 inhib,CYP2C9 inh
O=C(CC1CCCCC1)OCn1nnc2ccccc2c1=O,12,0.3,0.6,69*,38
Cc1ccc(CSc2nc3ccncc3[nH]2)cc1,24,0,0.1,99*,88*
O=C1CC(c2cccc(Cl)c2)Cc2nc(N3CCOCC3)ncc21 (stereo not drawn),3,0.3,0.4,72*,59*
CCOC(=O)N1CCC(N2Cc3cccc(C(=O)NCc4ccc(C)cc4)c3C2=O)CC1,3,0.8,0.3,25,70*
O=C(COc1ccc(Br)cc1Br)NC(=S)N1CCCc2ccccc21,10,1.1,0.2,-9,77*
Cc1cc(-c2nn(-c3ccccc3)cc2/C=C2\SC(N)=NC2=O)ccc1OC(C)C,20,.,.,.,.
O=C(NC(=S)N1CCN(c2c(Cl)cccc2[N+](=O)[O-])CC1)c1cccs1,15,0.6,0.2,45,78*
COCCn1c(SCc2nc3ccccc3c(=O)[nH]2)nnc1-c1ccncc1,15,0.5,0.6,52*,38
O=C(Cc1ccc2c(c1)OCCO2)c1c(O)cc(O)cc1O,19,0.1,0,94*,96*
COc1cc(C2=NOC(C(=O)NCc3ccc(F)cc3)C2)cc(OC)c1OC (stereo not drawn),3,0.3,1.6,69*,-61
CN(C)S(=O)(=O)c1cccc(NC(=O)c2ccc(OC(F)(F)F)cc2)c1,2,.,.,.,.
Cc1ccc(NC(=O)CSc2ccc(-c3ccc4c(c3)OCO4)nn2)cc1F,8,.,.,.,.
COC(=O)c1c(NC(=O)CSc2nc3ccccc3c(=O)n2Cc2ccco2)sc(C)c1C,8,.,.,.,.
O=C(CN1C2CCCC1CC(NC(=O)c1ccco1)C2)Nc1ccccc1 (stereo not drawn),5,0.1,0.1,87*,95*
O=C(CCCCCNc1nc(=S)[nH]c2ccccc12)N1CCN(c2ccccn2)CC1,7,0.4,0.4,57*,62*
CCNC(=S)N1CCN(C(c2ccccc2)c2ccccc2)CC1,23,0.6,0.1,40,91*
CCn1c(COc2ccccc2C)nnc1SCC(=O)O,2,0.8,1.2,18,-21
COc1cc(-c2nc3n(n2)C(c2ccncc2)C(C(N)=O)=C(C)N3)cc(OC)c1OC (stereo not drawn),4,1,0.8,-2,24
COC(=O)c1cccc(N2C(=O)C(Cl)=C(N3CCOCC3)C2=O)c1,20,0.4,0.5,61*,49
N#CC(c1ccccc1)c1ccc(C(=O)c2ccc(F)cc2)cc1 (stereo not drawn),8,0.1,0,91*,99*
CCCCc1cc(=O)oc2cc(OCC(=O)N(CC)CC)ccc12,1,0.8,0.8,17,19
Cc1noc(C)c1CSc1nnc2sc3ccccc3n12,10,0.2,1,78*,2
Cc1ccc(-c2nc(NCCN3CCOCC3)c3ccccc3n2)cc1,6,0.4,0.3,59*,72*
CN1CCN(c2ccc([N+](=O)[O-])cc2/C=N/NC(=O)c2ccc(F)cc2)CC1,7,0.4,0.4,64*,58*
CCOc1ccccc1NC(=O)c1ccc(S(=O)(=O)N2CCOCC2)cc1,6,1,1.3,4,-27
Cc1cc(C(=O)N2CCN(C/C=C/c3ccccc3)CC2)cs1,3,0.4,0.4,59*,61*
CCOC(=O)c1c(C)c(C(=O)NCCN2CCOCC2)c(C)n1CC,3,1,1.3,-1,-27

# Screening results deposited in PubChem BioAssay by several laboratories.
